Laboratory results: PubChem BioAssay (NCI)
This is part of a sample that, as a whole, favours compounds with a hit. Of some 83,000 tested, about 20% had one in any assay.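 Interpretation: 100, growth as untreated; towards 0, rising growth inhibition; 0, no net growth; 0 to -100, cell death. Compounds scoring below 10 were considered active.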 Unmarked numbers belong to inactive results. The source made the active and inactive calls.

Key:
Experiment in all cases: NCI-60 one-dose screen, 48 h (100 = growth as untreated, 0 = no growth, -100 = all killed)
Conditions in all cases: 10 µM
[1] = test system: DU-145 prostate
[2] = test system: K-562 leukemia
[3] = test system: MALME-3M melanoma
[4] = test system: MDA-MB-231 breast
[5] = test system: RXF 393 renal
[6] = test system: SF-268 CNS
[7] = test system: SF-295 CNS
[8] = test system: SF-539 CNS
[9] = test system: UACC-257 melanoma
[10] = test system: M14 melanoma

SMILES	growth [1]	growth [2]	growth [3]	growth [4]	growth [5]	growth [6]	growth [7]	growth [8]	growth [9]	growth [10]
CCCCCCOc1ccc(/C=C/C(=O)c2ccc(B(O)O)cc2)cc1	88.5%	82.5%	86.8%	73.8%	74.2%	76.1%	111%	79.1%	83.4%	80.8%
N#Cc1ncc(-c2cc(F)ccc2F)c(NC2CCCCCC2)n1	97.8%	90.2%	114%	60.7%	82.8%	60%	69.1%	79.7%	81.8%	104%
CCOC(=O)C1=C(Nc2ccc(OC)cc2)C(N)=NC1=N	44.1%	19%	31.9%	67.5%	46.7%	60%	54.8%	25%	44.9%	27.3%
CS(=O)(=O)Nc1ccc(OCc2nnc(-c3ccc(Cl)cc3)o2)c(F)c1	101%	100%	111%	85.7%	108%	98.9%	94.1%	85.1%	99.6%	99.3%
COC(=O)[C@]12CC[C@@H](C)[C@H](C)[C@@H]1C1=CC[C@@H]3[C@@]4(C)C/C(=N\O)[C@H](O)[C@@]5(C)COC(=C45)C[C@@]3(C)[C@]1(C)CC2	-94.8% (active)	-58.4% (active)	-71.1% (active)	-59.3% (active)	-73.4% (active)	-78.6% (active)	-88.5% (active)	-75.2% (active)	-90.5% (active)	-82.3% (active)
COc1cc(CSc2nc3ccc(Cl)cc3c(=O)n2-c2ccccc2)cc(OC)c1OC	92.9%	38.2%	76.5%	63%	68.9%	77.7%	84.2%	78.9%	89.7%	93.2%
CCCCOCCOCCOCc1cc2c(cc1Br)OCO2	107%	94.7%	94.8%	97.1%	108%	103%	100%	92.5%	101%	110%
O=C(NCCc1nccs1)c1cnc2c(S)cccc2c1	22.9%	4.3% (active)	40.1%	13.6%	9.59% (active)	37.7%	38.8%	22.8%	17.7%	10.7%
c1ccc(CC(NCCNC(Cc2ccccc2)c2ccccc2)c2ccccc2)cc1 (stereo not given)	15.7%	-25.7% (active)	-22.5% (active)	7.83% (active)	-8.13% (active)	43.1%	2.14% (active)	32.3%	48.5%	2.08% (active)
FC(F)(F)c1ccc(-c2nc(-c3nc4cc(Cl)c(Cl)cc4[nH]3)c3ccccn23)cc1	58.6%	79.8%	22.3%	29.6%	31.7%	44.9%	71.2%	32.6%	93.4%	79.6%
Cc1cnc(C=O)c2cccc([N+](=O)[O-])c12	92.3%	51.3%	81.1%	93.4%	93.1%	88.5%	89.9%	90.1%	107%	95.9%
COc1ccc(-c2nsc3c2NC(=O)CC3c2ccc(Cl)cc2)cc1 (stereo not given)	98.4%	66.6%	78%	94.9%	105%	97.2%	79.2%	92.5%	82.5%	84.4%
COc1cccc(C(=O)N(c2ccc(F)c(F)c2)C(C(=O)NC(C)(C)C)c2cc3c(C)cc(C)cc3nc2Cl)c1 (stereo not given)	75.5%	55.8%	95%	47.4%	72.3%	64.7%	54%	79.4%	79.6%	64.9%
CC(C)C(C)C(N)C(=O)O (stereo not given)	105%	90.8%	95.9%	125%	108%	107%	117%	101%	108%	94.1%
CC(=O)n1nc(C(=O)OC(C)(C)C)c2cc(F)c(F)cc21	102%	110%	98.7%	94%	126%	101%	101%	104%	113%	90.9%
COc1ccc(C(=O)c2sc3nc(-c4cccs4)ccc3c2N)cc1OC	81%	13%	58.9%	43.8%	66.9%	62.8%	51.3%	54.6%	76.3%	42.1%
COc1cccc(C2(C)Nc3ccccc3-c3nc4ccccc4n32)c1 (stereo not given)	112%	100%	108%	101%	111%	110%	94.6%	105%	110%	102%
O=C(COc1ccc(-c2nc3ccccc3[nH]2)cc1)N=Nc1c(O)[nH]c2ccccc12	101%	44.8%	80.9%	84.5%	107%	98.3%	102%	106%	110%	116%
N#Cc1ccc(-n2cnc(NC(=O)[C@H]3CCN(C#N)C3)c2)cc1	29.7%	17.8%	-14.1% (active)	14.8%	-54.8% (active)	29.9%	42%	-9.26% (active)	42.3%	29.1%
Cc1ccc(NC(=O)/C=N/O)cc1C	104%	95.6%	108%	95.9%	99.6%	104%	85.4%	96.4%	96.4%	101%
O=c1oc2cc(OS(=O)(=O)C3CC3)ccc2c2c1CCCCCC2	91.4%	51.2%	95.3%	78.3%	88.3%	94.4%	75.3%	82.2%	92.8%	81.4%
CCc1ccc(-c2nnc(COc3ccc(-c4nc5ccc(C)cc5[nH]4)cc3OC)o2)cc1	48.5%	33.1%	9.91% (active)	9.26% (active)	24.4%	55.6%	20%	-28.2% (active)	95.7%	49.5%
O=NN(CC(=O)N/N=C/C=C\c1ccccc1)CC(=O)N/N=C/C=C/c1ccccc1	109%	96.9%	90.6%	89.2%	71.3%	88%	106%	92.3%	98.8%	97.5%
N#Cc1c2c([nH]c(=O)c1C(N)=O)CCCCC2	115%	113%	90.5%	102%	108%	103%	101%	95.1%	96.7%	95.6%
Nc1ncc(-c2ccc(C(F)(F)F)cc2)c(NC2CCCCCC2)n1	64.2%	16.2%	-21.4% (active)	65.1%	50.3%	56.1%	-20.9% (active)	65.2%	-13.5% (active)	27.8%
COc1ccc(NC(=O)c2sc3nc4c(cc3c2N)C(O)CCC4)cc1 (stereo not given)	93.3%	80.6%	122%	116%	102%	99.7%	82.4%	111%	97.4%	101%
O=C(Nc1cccc(F)c1)Nc1cccc(Cl)c1	65.8%	10.9%	84.6%	80.7%	104%	80.4%	92.7%	105%	87.7%	100%
